From the supplement of paper PMC11018630
Structures can show the parent of a compound that is named as a salt. ± gives the standard deviation of the averaged measurements.

test system: RDEB dermal fibroblasts EB119; assay: day of extracellular matrix detachment from plate (days); higher = delayed detachment (less fibrotic matrix); conditions: compound concentration: 10 uM

SMILES | day of extracellular matrix detachment from plate
O=C1C(O)=C([C@H]2CC[C@H](c3ccc(Cl)cc3)CC2)C(=O)c2ccccc21 [Atovaquone] | 26 ± 1.4
Cc1cc(/C=C/C#N)cc(C)c1Nc1ccnc(Nc2ccc(C#N)cc2)n1 [Rilpivirine] | 39
CN1CCC(COc2cnc(-c3cccc(Cn4nc(-c5cccc(C#N)c5)ccc4=O)c3)nc2)CC1 | 15.5 ± 3.5
CNC(=O)[C@H](Cc1ccccc1)NC(=O)[C@H](CC(C)C)[C@H](CSc1cccs1)C(=O)NO [Batimastat (BB-94)] | 18
CCN(CC)CCCC(C)Nc1ccnc2cc(Cl)ccc12 (stereo not given) [Chloroquine Phosphate] | 35.3 ± 1.1
CSc1ccc2c(c1)N(CCC1CCCCN1C)c1ccccc1S2 (stereo not given) [Thioridazine HCl] | 39
CCCCCCCCc1ccc(CCC(N)(CO)CO)cc1 [Fingolimod (FTY720) HCl] | 26 ± 1.4
CC(C)[C@H]1C(=O)N[C@@H](CCCNC(=N)N)C(=O)NCC(=O)N[C@@H](CC(=O)O)C(=O)N[C@H](Cc2ccccc2)C(=O)N1C [Cilengitide] | 4
C=CC[C@@H]1/C=C(\C)C[C@H](C)C[C@H](OC)[C@H]2O[C@@](O)(C(=O)C(=O)N3CCCC[C@H]3C(=O)O[C@H](/C(C)=C/[C@@H]3CC[C@@H](O)[C@H](OC)C3)[C@H](C)[C@@H](O)CC1=O)[C@H](C)C[C@@H]2OC [Tacrolimus (FK506)] | 20.7 ± 1.1
C[N+](C)(CCOc1ccccc1)Cc1ccccc1.O=C([O-])c1cc2ccccc2cc1O [Bephenium Hydroxynaphthoate] | 26 ± 1.4
